The structures appear in SMILES notation. Results filed as inconclusive are left out. Values without a mark were called inactive. The source made the active and inactive calls. The call rests on the fitted dose curve; in most records, active means well fitted cell-killing curve with a large enough effect; inconclusive means small, poorly fitted or top-dose-only effect, or effect the other way; inactive means no such curve, though single readings can be large or run the other way.

Experiment [1] in a line: Quantitative High-Throughput drug screen in 47 multiple myeloma cell lines against the NCATS MIPE library collection: OPM1_PLB cell viability assay (AID 1918989). Further: nearly all actives have a fitted effect of over 40% in size. The note with it: CellTiter-Glo, 48 h; series mostly up to 45.8 µM. The method, boiled down: (§1)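 Inhibition of viability over 48 h was scored by ATP content (CellTiter-Glo) in 500-cell wells. Zero and full viability were defined by media-only and DMSO-only wells.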

The nature of experiment [2]: Quantitative High-Throughput drug screen in 47 multiple myeloma cell lines against the NCATS MIPE library collection: U266_ATCC cell viability assay (AID 1919864). Further: nearly all actives have a fitted effect of over 35% in size. The note with it: U266 myeloma viability, CellTiter-Glo ATP luminescence, 48 h; series mostly up to 45.8 µM. The procedure, abridged: as §1
In general terms: ATP-based viability assays read luminescence as a measure of living cells.

The nature of experiment [3]: Quantitative High-Throughput drug screen in 47 multiple myeloma cell lines against the NCATS MIPE library collection: XG1_PLB cell viability assay (AID 1919866). Further: nearly all actives have a fitted effect of over 35% in size. The conditions noted are these: CellTiter-Glo ATP, 48 h; series mostly up to 45.8 µM. The method, boiled down:
as §1

A short description of experiment [4]: Quantitative High-Throughput drug screen in 47 multiple myeloma cell lines against the NCATS MIPE library collection: VP6_DJ cell viability assay (AID 1919867). Further: nearly all actives have a fitted effect of over 40% in size. The conditions noted are these: ATP luminescence, 48 h; series mostly up to 45.8 µM. The method, boiled down:
as §1

A short description of experiment [5]: Quantitative High-Throughput drug screen in 47 multiple myeloma cell lines against the NCATS MIPE library collection: PE2_PLB cell viability assay (AID 1919869). Further: nearly all actives have a fitted effect of over 35% in size. The conditions noted are these: PE2_PLB myeloma cells viability, ATP luminescence, 48 h; series mostly up to 45.8 µM. The method, boiled down: as §1
A short description of experiment [6]: Quantitative High-Throughput drug screen in 47 multiple myeloma cell lines against the NCATS MIPE library collection: RPMI8226_ATCC cell viability assay (AID 1919871). Further: nearly all actives have a fitted effect of over 30% in size. The note with it: RPMI8226 myeloma viability, CellTiter-Glo ATP luminescence, 48 h; series mostly up to 45.8 µM. The procedure, abridged: as §1
The nature of experiment [7]: Quantitative High-Throughput drug screen in 47 multiple myeloma cell lines against the NCATS MIPE library collection: OPM2_DSMZ cell viability assay (AID 1919872). Further: nearly all actives have a fitted effect of over 30% in size. The conditions noted are these: OPM2 myeloma viability, CellTiter-Glo ATP luminescence, 48 h; series mostly up to 45.8 µM. The method, boiled down:
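We plated 500 myeloma cells per well, pinned in MIPE 4.0 compounds, and incubated for 48 hours at 37C. ATP was then quantified with CellTiter-Glo, with DMSO and media-only wells defining 100% and 0%.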

Experiment [8] is described as follows: Quantitative High-Throughput drug screen in 47 multiple myeloma cell lines against the NCATS MIPE library collection: KMS28BM_JCRB cell viability assay (AID 1919874). Further: nearly all actives have a fitted effect of over 35% in size. The note with it: CellTiter-Glo ATP, 48 h; series mostly up to 45.8 µM. The procedure, abridged:
as §1

Experiment [9] in a line: Quantitative High-Throughput drug screen in 47 multiple myeloma cell lines against the NCATS MIPE library collection: UTMC2_PLB cell viability assay (AID 1919868). Further: nearly all actives have a fitted effect of over 55% in size. The conditions noted are these: CellTiter-Glo ATP luminescence, 48 h; viability (% of DMSO control): at 45.8 µM (top of the series). The procedure, abridged: as §1
Experiment [10] in a line: Quantitative High-Throughput drug screen in 47 multiple myeloma cell lines against the NCATS MIPE library collection: PCM6_Riken cell viability assay (AID 1919870). Further: nearly all actives have a fitted effect of over 30% in size. The note with it: CellTiter-Glo ATP, 48 h; series mostly up to 45.8 µM. The procedure, abridged: as §1
Experiment [11] can be described thus: Quantitative High-Throughput drug screen in 47 multiple myeloma cell lines against the NCATS MIPE library collection: XG6_PLB cell viability assay (AID 1919865). Further: nearly all actives have a fitted effect of over 40% in size. The conditions noted are these: XG6 myeloma viability, CellTiter-Glo ATP luminescence, 48 h; series mostly up to 45.8 µM. The procedure, abridged: as §1
Experiment [12] in a line: Quantitative High-Throughput drug screen in 47 multiple myeloma cell lines against the NCATS MIPE library collection: KMS11_JCRBsus cell viability assay (AID 1919873). Further: nearly all actives have a fitted effect of over 50% in size. The conditions noted are these: KMS11 myeloma viability, CellTiter-Glo ATP luminescence, 48 h; series mostly up to 45.8 µM. The procedure, abridged:
as §1

A short description of experiment [13]: Quantitative High-Throughput drug screen in 47 multiple myeloma cell lines against the NCATS MIPE library collection: SKMM1_PLB cell viability assay (AID 1919863). Further: nearly all actives have a fitted effect of over 35% in size. The note with it: SKMM1 myeloma viability, CellTiter-Glo ATP, 48 h; viability: stronger effect = lower value. The procedure, abridged:
as §1
Potency means the concentration at half of the fitted maximal effect.

For the molecule `Cc1ccccc1C(OCCN(C)C)c1ccccc1` (stereo unspecified), the Potency result in experiment [1], in [2], in experiment [3], in experiment [4], in [5] and in experiment [6] was “inactive” each time. In addition, the Potency result in [7] was “inactive”. Moreover, the Potency in experiment [8] is 7.43 µM (active).
Take `CN(C(=O)c1ccc(F)cc1C(F)(F)F)C1CCN(c2nnc(-c3ccnn3C)c3ccccc23)CC1`: in experiment [1], the Potency entry is “inactive”. The Potency in experiment [3] is 13.2 µM (active); in experiment [4], 16.6 µM (active); in experiment [5], 18.7 µM (active).
For the molecule `COc1cc(Oc2ccnc3cc(OC)c(OC)cc23)ccc1NC(=O)NC(C)c1nccs1` (stereo unspecified), the Potency in experiment [1] is 20.9 µM (active); in experiment [5], 23.5 µM (active); in experiment [10], 13.2 µM (active); in experiment [6], 16.6 µM (active); in experiment [8], 9.35 µM (active). Besides, the Potency result in experiment [2] and in experiment [9] was “inactive” throughout.
For `O=c1ncn2nc(Sc3ccc(F)cc3F)ccc2c1-c1c(Cl)cccc1Cl`, the Potency in experiment [1] is 16.6 µM (active); in experiment [2] it was 20.9 µM (active); in experiment [11], 13.2 µM (active); in [4] it was 9.35 µM (active); in experiment [5], 3.72 µM (active). For the same molecule, the Potency entry in experiment [6] and in experiment [8] was “inactive” in each case.
Take `Cn1cnc([N+](=O)[O-])c1Sc1ncnc2nc[nH]c12`: the Potency in experiment [1] is 4.69 µM (active); in [2], 10.5 µM (active); in experiment [3], 5.26 µM (active); in experiment [4] it was 16.6 µM (active); in [9], 5.26 µM (active); in experiment [5], 14.8 µM (active). In addition, the Potency was 11.8 µM (active) in experiment [10], 0.935 µM (active) in [6] and 5.9 µM (active) in experiment [8].
Turning to `Cc1cc2c(F)c(Oc3ncnn4cc(OC[C@@H](C)O)c(C)c34)ccc2[nH]1`, the Potency was 20.9 µM (active) in experiment [1], 23.5 µM (active) in experiment [2], 0.743 µM (active) in experiment [11] and 23.5 µM (active) in [7].
For the molecule `COc1cc2c(cc1OC)CN(CCc1ccc(NC(=O)c3cccc4c(=O)c5cccc(OC)c5[nH]c34)cc1)CC2`, the Potency in experiment [1] was 16.6 µM (active); in [2], 9.35 µM (active); in experiment [5], 20.9 µM (active). The Potency entry in experiment [4], in [6] and in experiment [8] was “inactive” throughout.
On to `COCC(=O)NCC=Cc1ccc2ncnc(Nc3ccc(Oc4ccc(C)nc4)c(C)c3)c2c1`, for which the Potency is 18.7 µM (active) in [1]; 16.6 µM (active) in experiment [11]; 20.9 µM (active) in experiment [3]; 18.7 µM (active) in experiment [4]; 16.6 µM (active) in experiment [5]; 16.6 µM (active) in experiment [6]. Moreover, the Potency in experiment [8] is 29.6 µM (active).
On to `Cc1ccc(-n2nc(C(C)(C)C)cc2NC(=O)Nc2ccc(OCCN3CCOCC3)c3ccccc23)cc1`, for which the Potency was 26.4 µM (active) in [1]; 23.5 µM (active) in experiment [2]; 10.5 µM (active) in [4]; 4.18 µM (active) in experiment [9]; 16.6 µM (active) in experiment [5]; 23.5 µM (active) in [10]. Also, the Potency result in experiment [7] and in [8] was “inactive” each time.
On to `OC(CCN1CCCCC1)(c1ccccc1)C1CC2C=CC1C2` (stereo unspecified), for which the Potency result in experiment [1], in experiment [2], in experiment [3], in experiment [4], in experiment [5] and in experiment [7] was “inactive” in each case. Also, the Potency result in experiment [8] was “inactive”.
Turning to `N=c1nc(N2CCCCC2)cc(N)n1O`, the Potency is 16.6 µM (active) in experiment [1], 23.5 µM (active) in experiment [11], 26.4 µM (active) in experiment [3] and 23.5 µM (active) in experiment [10]. The Potency result in experiment [2], in experiment [6], in experiment [12] and in experiment [8] was “inactive” throughout.
Consider `CCOc1ccc(Cc2cc([C@@H]3O[C@H](CO)[C@@H](O)[C@H](O)[C@@H]3O)ccc2Cl)cc1`, for which the Potency was 14.8 µM (active) in experiment [1] and 16.6 µM (active) in experiment [4]. Besides, the Potency result in [2], in experiment [5], in experiment [6], in experiment [12] and in experiment [8] was “inactive” each time.
For `COc1cc(F)c(F)c(Nc2ccc(I)cc2F)c1NS(=O)(=O)C1(C[C@H](O)CO)CC1`, the Potency was 11.8 µM (active) in [1], 16.6 µM (active) in experiment [2], 10.5 µM (active) in experiment [6] and 20.9 µM (active) in experiment [8]. In addition, the Potency result in [7] was “inactive”.
For `CCn1c(-c2nonc2N)nc2cnc(Oc3cccc(NC(=O)c4ccc(OCCN5CCOCC5)cc4)c3)cc21`, the Potency was 16.6 µM (active) in experiment [1]; 20.9 µM (active) in experiment [11]; 8.33 µM (active) in [4]; 0.935 µM (active) in experiment [9]; 10.5 µM (active) in experiment [5]; 11.8 µM (active) in experiment [12]. For the same molecule, the Potency in experiment [8] was 5.26 µM (active).
`Cc1[nH]c(=O)c(C#N)cc1-c1ccc2nccn2c1`: the Potency result in [1], in experiment [2], in experiment [3], in experiment [5], in experiment [6] and in experiment [7] was “inactive” throughout. In [8], the Potency entry was “inactive”. Besides, in [10], the Potency is 2.64 µM (active).
For the molecule `CCn1c(-c2nonc2N)nc2c(C#CC(C)(C)O)ncc(OC[C@H]3CCCNC3)c21`, the Potency is 0.148 µM (active) in [1]; 23.5 µM (active) in experiment [2]; 18.7 µM (active) in experiment [11]; 14.8 µM (active) in experiment [4]; 0.059 µM (active) in experiment [9]; 9.35 µM (active) in experiment [5]. Further, the Potency in experiment [10] was 14.8 µM (active); in experiment [12], 2.96 µM (active); in [8] it was 0.372 µM (active).
On to `COc1ccc(C2=N[C@H](c3ccc(Cl)cc3)[C@H](c3ccc(Cl)cc3)N2C(=O)N2CCNC(=O)C2)c(OC(C)C)c1`, for which the Potency in [13] is 5.9 µM (active); in experiment [2] it was 20.9 µM (active); in [11] it was 2.64 µM (active); in experiment [6] it was 20.9 µM (active); in [12] it was 16.6 µM (active); in experiment [8], 16.6 µM (active). Moreover, the Potency entry in experiment [7] is “inactive”.
Consider `COc1nc(-c2ccc3c(c2)OCO3)n(-c2ccc(NC(=O)CSc3ccccc3)cc2)n1`, for which the viability (as a rule, a read-out of living cells in per cent, often relative to untreated cells) in experiment [13] is 123%. The Potency in experiment [2] is 5.26 µM (active). For the same molecule, the Potency result in experiment [11], in experiment [3], in experiment [5], in experiment [10] and in experiment [12] was “inactive” in each case.
Consider `OC(CN1CCC(Cc2ccc(F)cc2)CC1)c1ccc(Cl)cc1` (stereo unspecified), for which the Potency result in [1], in experiment [3], in experiment [9], in experiment [5], in experiment [6] and in experiment [12] was “inactive” throughout.
Take `Cc1cc(SCc2sc(-c3ccc(C(F)(F)F)cc3)nc2C)ccc1OCC(=O)O`: the Potency was 16.6 µM (active) in [13] and 14.8 µM (active) in experiment [6]. Moreover, the Potency entry in experiment [11], in experiment [10] and in experiment [7] was “inactive” in each case.

These data come from PubChem BioAssay (NCATS).
